From PubChem BioAssay
CYP2C19 activ – human CYP2C19 activators, primary screen, biochemical, luminescence | recombinant CYP2C19, luciferin-H EGE luminescence; stronger effect = higher value; 0 = fully inhibited enzyme, 1 = untreated enzyme | 96,000 tested, under 10 active | activation factor at 5 µM;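 active means activation factor of at least 2 at 5 µM in the primary screen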;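 further: 0 = wells with 2.5 mM tranylcypromine and 1 = vehicle-only wells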
CYP2C9 act – human CYP2C9 activators, primary screen, biochemical, luminescence; recombinant CYP2C9, luciferin-H conversion; stronger effect = higher value; factor 1 = untreated enzyme, 0 = blocked; activation factor at 5 µM; actives 1.4% (n = 96,000); AID 1024, 2008;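 active means activation factor of 2 or more for CYP2C9 at a 5 µM dose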;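 further: 0 = sulfaphenazole-blocked wells and 1 = vehicle-only wells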
Target sequence (P11712 whole entry, looked up): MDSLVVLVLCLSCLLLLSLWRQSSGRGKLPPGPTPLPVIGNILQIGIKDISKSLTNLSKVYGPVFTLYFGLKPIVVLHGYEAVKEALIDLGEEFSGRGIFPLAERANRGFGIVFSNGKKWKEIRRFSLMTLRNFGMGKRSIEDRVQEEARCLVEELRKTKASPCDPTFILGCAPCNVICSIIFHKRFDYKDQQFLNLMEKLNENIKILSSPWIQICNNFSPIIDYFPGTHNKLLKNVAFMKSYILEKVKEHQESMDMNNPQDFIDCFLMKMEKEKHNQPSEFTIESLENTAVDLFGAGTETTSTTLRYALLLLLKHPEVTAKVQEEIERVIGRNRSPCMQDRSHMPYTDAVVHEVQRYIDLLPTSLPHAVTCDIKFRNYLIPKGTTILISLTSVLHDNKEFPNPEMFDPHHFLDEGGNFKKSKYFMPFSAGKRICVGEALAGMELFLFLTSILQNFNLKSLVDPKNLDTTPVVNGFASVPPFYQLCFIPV
CYP2C19 inhib – blockers of cytochrome P450 2C19 activity – biochemical, luminescence, ADME assay, primary screen. P33261. CYP2C19 Supersomes, luciferin-H EGE luminescence, 30 min. inhibition, % at 5 µM. actives 21% (n = 96,000). AID 778, 2007;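 active means CYP2C19 inhibition above a set limit at 5 µM in the primary screen, cut at about 50% in these data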;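 further: plate controls were negative control wells for no effect and 2.5 mM tranylcypromine positive control for full effect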
PostGolgi ctrl – growth inhibition of yeast control strain, primary screen, counter-screen for post-Golgi transport modulator project | efflux-deficient yeast background strain, growth absorbance A615, 16 h | inhibition, % at 10 µM | actives 5% (n = 98,000)
CYP2C9 inh – blockers of cytochrome P450 2C9 activity – biochemical, luminescence, ADME assay, primary screen. P11712. CYP2C9 Supersomes, luciferin-H conversion. inhibition, % at 5 µM. actives 20% (n = 96,000). AID 777, 2007;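 active means blocking of liver enzyme CYP2C9 beyond about 50% at 5 µM, limit read from the data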
PostGolgi yeast – phenotypic screen on post-Golgi transport, primary screen. actives 0.9% (n = 98,000). post-Golgi transport phenotypic cell assay. inhibition, % at 10 µM;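 further: yeast cells grown in 1536-well plates; yeast grown about 18 h at 30C before absorbance read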
* hit, by the source's call; · = not tested or not shown. In the library only some 32% were active in any assay of this set; here they are far more common. Unless noted, no stated cut-off is given here; in the data, active means inhibition above about 30%; inactive means the rest.

SMILES | CYP2C19 activ | CYP2C9 act | CYP2C19 inhib | PostGolgi ctrl | CYP2C9 inh | PostGolgi yeast
Oc1ccc(CNC2CCCCC2)cc1 | 1 | 1.1 | -4 | -2 | -13 | -2
Cc1nc(-c2cccc(NS(=O)(=O)c3cccc4ccccc34)c2)cs1 | 0 | 1.1 | 98* | 63* | -6 | -4
C=CCNC(=S)N1CCN(CCN=CC2=C(O)CC(c3cccs3)CC2=O)CC1 (configuration not stated) | 1 | 1.1 | 0 | 2 | -6 | 3
Cc1nn(-c2ccccn2)c2c1C(c1ccccn1)C1=C(CCCC1=O)N2 (configuration not stated) | 1.1 | 0.9 | -8 | -8 | 5 | 7
O=C1CC(c2ccccc2)Cc2nc(NCc3ccco3)ncc21 (configuration not stated) | 0.5 | 0.5 | 45 | 24 | 51* | 0
Cn1c(=O)c2c(nc(N3CCCCC3)n2CCSc2nc3ccccc3s2)n(C)c1=O | 0.8 | 0.7 | 23 | 10 | 34 | 5
CCCSc1nnc(-c2c[nH]c3ccccc23)n1C | 0.2 | 0.9 | 76* | 23 | 8 | -8
Cc1ccc(CN2C(=O)CCC2C(=O)NC(C)C)cc1 (configuration not stated) | 1 | 1.1 | 0 | 9 | -7 | 0
COc1ccc2[nH]c(=O)c(CN(C(=O)c3ccco3)C3CCCCC3)cc2c1 | 0.9 | 0.7 | 15 | 5 | 29 | -1
CCn1cc(/C=N\NC(=O)c2csc3ccccc23)c(C)n1 | 0.9 | 0.9 | 8 | 3 | 10 | -3
Cc1c(C2OC(=O)C3(CCCCC3)C(=O)C2(C)C)c(=O)n(-c2ccccc2)n1C (configuration not stated) | 0.7 | 0.9 | 30 | -1 | 5 | -2
CCOC(=O)c1nnc(-c2ccccc2)nc1NCc1ccccc1 | 0.9 | 0.6 | 12 | 35* | 37 | 15
c1ccc(OCc2nc(-c3ccccc3)no2)cc1 | 0.3 | 0.6 | 72* | 22 | 37 | -10
O=C1c2ccccc2C(=Nc2ccccc2)C1c1cccc(Br)c1 (configuration not stated) | 1.1 | 1 | -6 | 3 | -1 | 0
Cc1ccn2c(C(=O)N/N=C\c3cccs3)c(C)nc2c1 | 0.5 | 0.5 | 47 | -7 | 52* | -2
COC(=O)c1c(NC(NC(=O)C(C)(C)C)C(Cl)(Cl)Cl)sc2c1CCC2 (configuration not stated) | 0.8 | 0.9 | 16 | 51* | 8 | -2
COc1ccc(NC(=O)CNCCC2=CCCCC2)cc1 | 0.7 | 1.2 | 29 | 17 | -17 | 14
c1ccc(OCCOc2ncnc3ccccc23)cc1 | 0.4 | 0.7 | 60* | 11 | 25 | 6
COc1ccc(Nc2oc(COc3cccc(C)c3)nc2C#N)cc1 | 0.7 | 0.7 | 30 | 11 | 29 | -4
O=C(Nc1cccc2nsnc12)c1ccc(-c2ccc(Br)cc2)o1 | 1.1 | 1 | -8 | 5 | -2 | 4
CCCC(=O)N1CCN(c2ccc([N+](=O)[O-])c(NC(C)c3ccccc3)c2)CC1 (configuration not stated) | 0.4 | 0.3 | 63* | 19 | 70* | 5
CCC(CC)C(=O)Nc1cccc(C(=O)Nc2ccc(S(=O)(=O)Nc3ccc(C)cc3)cc2)c1 | 0.1 | 0.1 | 87* | 5 | 90* | 4
O=c1c2c(nc3n1CCCCC3)sc1c(O)c(Br)ccc12 | 1 | 0.8 | -5 | 54* | 16 | 7
COC(=O)C1(S(=O)(=O)c2cccc3nsnc23)CC1 | · | · | · | 3 | · | 2
Cc1ccc(C)n1-c1ccc(-c2nnc3n2CCCCC3)s1 | 0.6 | 0.4 | 37 | -3 | 64* | 1
SMILES | CYP2C19 activ | CYP2C9 act | CYP2C19 inhib | PostGolgi ctrl | CYP2C9 inh | PostGolgi yeast
O=S1(=O)CCN2C(Cc3ccc(SC(F)F)cc3)=CSC2=N1 | 0.9 | 0.9 | 10 | -2 | 6 | 0
COc1ccc(NC(=S)NC(NC(=O)c2ccc(Cl)cc2Cl)C(Cl)(Cl)Cl)c([N+](=O)[O-])c1 (configuration not stated) | 0 | 0 | 96* | 22 | 98* | 69*
COc1ccc(C2CC(=O)c3c(C)nc(N4CCN(Cc5ccccc5)CC4)nc3C2)cc1OC (configuration not stated) | 0.1 | 0 | 91* | 4 | 100* | 0
CC1=C(C#N)C(NC(=O)c2ccco2)(C(F)(F)F)C(=O)N1 (configuration not stated) | 1 | 1.2 | 2 | 1 | -23 | 12
COC(=O)COC(=O)c1ccc(Oc2nc(OC)nc(N(C)C)n2)cc1 | 0.8 | 1.2 | 21 | -4 | -20 | -14
CC(C)CCN(C)C1CCN(S(=O)(=O)c2ccc(F)cc2)CC1 | 1 | 0.9 | 3 | 15 | 7 | -6
Cc1ccc(-c2ccc(SCC(=O)Nc3nonc3C)nn2)cc1 | 0.7 | 0.1 | 28 | 2 | 86* | -4
CCOC(=O)N1CCN(S(=O)(=O)c2cc(OCC)ccc2OCC)CC1 | 0.4 | 0.4 | 59* | 11 | 55* | 10
O=C(O)CCCNS(=O)(=O)c1ccc(F)cc1 | 1.1 | 1.1 | -13 | 6 | -6 | 9
O=S(=O)(NC1CCCC1)c1cccc(S(=O)(=O)N2CCC(n3nnc4ccccc43)CC2)c1 | 0.3 | 0.3 | 75* | 9 | 72* | -6
CN(C)CC(C(=O)c1ccccc1)c1ccccc1 (configuration not stated) | 0.9 | 0.9 | 13 | 31* | 10 | 2
CCOc1ccccc1NC(=O)Cc1coc2cc(C)ccc12 | 0.1 | 0.1 | 95* | 10 | 90* | 9
Cn1c(=O)[nH]c(=O)c2c1nc(N1CCOCC1)n2CC(O)COc1ccc2ccccc2c1 (configuration not stated) | 0.7 | 0.8 | 30 | 20 | 24 | -2
COC(=O)c1ccc(Nc2nc(C)cc(C)n2)cc1 | 1 | 0.9 | 3 | 7 | 7 | 9
COC(=O)c1ccccc1NC(=O)C1CCN(S(=O)(=O)c2cc(C)ccc2OC)CC1 | 0.1 | 0.1 | 86* | 13 | 88* | -5
Cc1ccc2c(c1)C(c1ccc(F)cc1)N(C(=O)C1CC1)CC(=O)N2 (configuration not stated) | 0.8 | 0.8 | 20 | 9 | 19 | -10
CC(C)C(=O)Nc1nnn(C)n1 | 1 | 1 | 0 | 0 | -1 | 12
